Measurements reported in the supplement of paper PMC3545927.
The list shows a part of the results. The hit rate among all sequences tested is not known here.

B1: HC1994 (peptide)
chain: CAKVCCSMSYAGNASASA
B2: FS-2816 (peptide)
chain: CARSRRGLFAAGNASASA
B3: FS-2312 (peptide)
chain: CARSRRGIFIAGNASASA
B4: FS-1908 (peptide)
chain: CARLRRGLAAAGNASASA
B5: FS-2012 (peptide)
chain: CARFDRQIFIAGNASASA
B6: FS-2329 (peptide)
chain: CAREKRFCTGAGNASASA
B7: FS-1694 (peptide)
chain: CAREKRFTFVAGNASASA
B8: FU1 (peptide)
chain: CAREKRGLFGAGNASASA
B9: FS-2549 (peptide)
chain: CAREKRGWTMAGNASASA
B10: FS-3153 (peptide)
chain: CAREKRGPSGAGNASASA
B11: HC2072 (peptide)
chain: CAVVCCSMEYAGNASASA
B12: HC854 (peptide)
chain: CAGGRHLIFCAGNASASA
B13: HC949 (peptide)
chain: CAKQSGENLPAGNASASA
B14: HC1549 (peptide)
chain: CAEYDLELITAGNASASA
B15: FS-1179 (peptide)
chain: CAVRTRIKRSAGNASASA
B16: FS-297 (peptide)
chain: CASLKKIKRSAGNASASA
B17: FS-46 (peptide)
chain: CAKSSRIKRSAGNASASA
B18: FS-1515 (peptide)
chain: CACPNIIKRSAGNASASA
B19: HC706 (peptide)
chain: CAASPKGPVIAGNASASA
B20: HC766 (peptide)
chain: CATDNSSPPVAGNASASA
B21: FS-728 (peptide)
chain: CATLKRTRKFAGNASASA
B22: FS-330 (peptide)
chain: CAGNRRLKRFAGNASASA
B23: FS-403 (peptide)
chain: CAATSRTKRFAGNASASA
B24: FS-781 (peptide)
chain: CAGHFRLKRTAGNASASA
B25: FS-1291 (peptide)
chain: CATHRRTKRFAGNASASA
B26: FS-576 (peptide)
chain: CAYIRRTKRFAGNASASA
B27: HC822 (peptide)
chain: CAATSILGIGAGNASASA

Target: furin, P09958
Experiment: furin cleavage Z-score vs untreated control; higher = more cleavage, active = 3.5 or more, inactive = 1 or less, 8 variable residues between constant flanks
Outline: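 Purified furin digested bead-held 8-mer peptide–cDNA fusions at 1:10 enzyme:substrate in 0.01 ml of 50 mM HEPES pH 7.5 with CaCl2 and NaCl for 7.5, 15 or 30 min. The cleavage Z-score compares sequencing counts of released DNA with furin-free reactions on a log scale, with lowess adjustment and median absolute deviation scaling.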

Sequence of furin, P09958 (P09958 whole entry): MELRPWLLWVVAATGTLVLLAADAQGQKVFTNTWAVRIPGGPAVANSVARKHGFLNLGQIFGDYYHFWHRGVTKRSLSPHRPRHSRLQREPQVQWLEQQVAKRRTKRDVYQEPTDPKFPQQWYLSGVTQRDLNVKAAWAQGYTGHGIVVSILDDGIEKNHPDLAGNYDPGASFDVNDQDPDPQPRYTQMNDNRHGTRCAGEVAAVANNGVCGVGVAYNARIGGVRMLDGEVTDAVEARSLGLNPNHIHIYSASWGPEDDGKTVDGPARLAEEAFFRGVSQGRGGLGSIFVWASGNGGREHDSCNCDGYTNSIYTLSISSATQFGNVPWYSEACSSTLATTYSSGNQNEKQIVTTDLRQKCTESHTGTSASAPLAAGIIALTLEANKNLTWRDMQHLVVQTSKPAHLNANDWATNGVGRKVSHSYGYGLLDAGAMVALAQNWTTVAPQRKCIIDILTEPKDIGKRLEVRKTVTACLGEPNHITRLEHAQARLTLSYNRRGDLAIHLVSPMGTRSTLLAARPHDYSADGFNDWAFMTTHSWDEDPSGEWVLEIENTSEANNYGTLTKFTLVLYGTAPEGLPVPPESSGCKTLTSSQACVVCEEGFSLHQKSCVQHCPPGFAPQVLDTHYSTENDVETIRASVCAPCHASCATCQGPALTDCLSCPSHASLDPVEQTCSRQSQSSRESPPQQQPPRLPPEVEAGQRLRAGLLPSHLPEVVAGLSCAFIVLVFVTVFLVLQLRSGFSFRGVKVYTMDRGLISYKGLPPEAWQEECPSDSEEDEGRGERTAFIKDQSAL

| Sequence | furin cleavage Z-score (7.5 min) | furin cleavage Z-score (15 min) | furin cleavage Z-score (30 min) |
| --- | --- | --- | --- |
| B1 | 1.97 | 0.312 (inactive) | 0.855 (inactive) |
| B2 | 2.59 | 2.97 | 6.66 (active) |
| B3 | 1.57 | 2.13 | 4.7 (active) |
| B4 | 0.841 (inactive) | 1.22 | 1.44 |
| B5 | -0.31 (inactive) | -0.173 (inactive) | -0.368 (inactive) |
| B6 | 2.75 | 4.22 (active) | 4.58 (active) |
| B7 | -0.942 (inactive) | 0.437 (inactive) | 3.16 |
| B8 | 0.425 (inactive) | 4.29 (active) | 0.496 (inactive) |
| B9 | 0.613 (inactive) | 1.51 | 2.06 |
| B10 | 0.65 (inactive) | -0.112 (inactive) | 0.123 (inactive) |
| B11 | -2.66 (inactive) | 0.354 (inactive) | 1.04 |
| B12 | -0.514 (inactive) | -0.469 (inactive) | -1.05 (inactive) |
| B13 | 0.51 (inactive) | -0.215 (inactive) | -0.135 (inactive) |
| B14 | -0.697 (inactive) | -1.21 (inactive) | -2.02 (inactive) |
| B15 | 12.5 (active) | 13.6 (active) | 9.29 (active) |
| B16 | 7.52 (active) | 5.89 (active) | 5.86 (active) |
| B17 | 11.3 (active) | 10.3 (active) | 8.65 (active) |
| B18 | 2.47 | 0.593 (inactive) | 1.43 |
| B19 | 0.401 (inactive) | -0.666 (inactive) | -0.477 (inactive) |
| B20 | 0.776 (inactive) | 0.102 (inactive) | -1.25 (inactive) |
| B21 | 0.831 (inactive) | 2.85 | 1.42 |
| B22 | 8.6 (active) | 8.74 (active) | 8.35 (active) |
| B23 | 8.04 (active) | 8.57 (active) | 8.59 (active) |
| B24 | 7.47 (active) | 7.94 (active) | 7.12 (active) |
| B25 | 4.37 (active) | 4.6 (active) | 3.54 (active) |
| B26 | 1.05 | 1.14 | 0.61 (inactive) |
| B27 | -1.81 (inactive) | -0.57 (inactive) | 0.323 (inactive) |
